Screening data deposited in PubChem BioAssay by National Center for Advancing Translational Sciences (NCATS).
Pf growth 48h – inhibits P. falciparum growth in the first generation, 48 h; P. falciparum luciferase growth in erythrocytes, 48 h; Potency, µM (top dose mostly 28.7 µM), for the others: at the highest dose activity change, negative = inhibition, most hits filed as inhibitors; actives 5.9% (n = 310,000); AID 504832; also: potency is read from the fitted curve at half-maximal effect
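Compounds are pin-transferred into medium, infected erythrocytes (2% hematocrit, 0.1% parasitemia final) are added, and plates sit one parasite generation at 37 C in 5% CO2. Detection reagent is then added and luminescence measured.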
HCMV antiviral – human cytomegalovirus inhibition; HFF cells, HCMV-luciferase reporter, 72 h; hits give low values; activity change, negative = inhibition, % at 57.5 µM; actives 4.5% (n = 410,000); in the data active = activity change below about -60%; inconclusive = no clear call, values can overlap the other calls; inactive = above about -39%
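Inhibition of viral replication was scored as loss of reporter luminescence in HFFs infected with HCMV-luciferase (MOI 1 PFU/cell) for 72 h; compounds tested at 2 doses, normalized to buffer and Salinomycin controls.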
Pf growth 96h – P. falciparum growth inhibition at 96 hours; P. falciparum luciferase reporter growth, 96 h; Potency, µM (doses to about 28.7 µM), without a hit: at the highest dose activity change, negative = inhibition, most hits filed as inhibitors; actives 6.9% (n = 320,000); AID 504834; also: potency is read from the fitted curve at half-maximal effect
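Readout is luminescence from an integrated firefly luciferase in P. falciparum. Red cells, 2% hematocrit and 0.05% parasitemia final, were cultured with compound through two parasite generations (96 hours) at 37 C, 5% CO2.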
HCV inh – inhibitors of hepatitis C virus infection | Potency, µM (doses to about 41.8 µM), for inactives: at the highest dose activity change, negative = inhibition, most hits filed as inhibitors | actives 3.4% (n = 340,000) | AID 651820 | Huh7.5.1 HCVcc-Cre infection, luciferase reporter, 44 h; also: potency is read from the fitted curve at half-maximal effect
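Antiviral activity was scored by luciferase reporter output from cells infected with HCVcc-Cre (~0.5 moi) in presence of compound, 44 h infection period, cells seeded 1,000/well 4 h prior.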
* = called active by the depositor. Shown are actives, neighbours in structure and some others; about 13% of the full set was active somewhere. Unless noted, calls follow the shape of the dose curve; as a rule, active = well fitted inhibition curve with a large enough effect; inconclusive = small, poorly fitted or top-dose-only effect, or another doubt; inactive = no such curve, though single readings can be large or run the other way. % is scaled to controls: 0 for no effect and ±100 for the full control effect.

What do the screens show for `Cc1c(C(=O)Nc2ccccc2)sc2nc(-c3ccccc3)cn12`?
Pf growth 48h: inconclusive; HCMV antiviral: 1; Pf growth 96h: inconclusive; HCV inh: 8.9µM*

What do the screens show for `C=CCC[C@H](Cc1ccc(F)cc1)C(=O)OC[C@H](Cc1c[nH]c2ccccc12)NC(=O)[C@@H](CC=C)CC(=O)N[C@@H](CO)Cc1ccccc1`?
HCMV antiviral: -86*; HCV inh: inconclusive

What do the screens show for `Cc1cccc(-n2c(Cc3ccccc3)nnc2SCC(=O)N2CCOCC2)c1`?
HCMV antiviral: 1; Pf growth 96h: 4.1µM*; HCV inh: -3%

Results for Cn1c(=O)c2c(SCC(=O)N3CCc4ccccc43)nc(-c3cccc(F)c3)nc2n(C)c1=O ?
HCMV antiviral: 27

What do the screens show for `COc1ccc(N(CC(=O)N2CCN(c3cc(C)ccc3C)CC2)S(=O)(=O)c2c(C)noc2C)cc1`?
Pf growth 48h: 9.3µM*; HCMV antiviral: 8; Pf growth 96h: 13µM*; HCV inh: inconclusive

Results for Cn1ccsc1=NC(=O)c1ccccc1F ?
Pf growth 48h: -13%; HCMV antiviral: -17; Pf growth 96h: inconclusive; HCV inh: 9%

How did COc1ccc(Cn2c(CCC(=O)N3CCN(c4ccccn4)CC3)nc3ncccc3c2=O)cc1 do in these assays?
Pf growth 48h: 12µM*; HCMV antiviral: -8; Pf growth 96h: inconclusive; HCV inh: 13%

Results for CC(C)=CCCC(C)CN1CCC(N2CCC(C(=O)N3CCCC3)CC2)CC1 (centres undefined) ?
Pf growth 48h: inconclusive; HCMV antiviral: inconclusive; Pf growth 96h: 76%; HCV inh: 2.5µM*

What do the screens show for `CCCCCCC(=O)O[C@H]1CC[C@H]2[C@@H]3CCC4CC(=O)C=C(C)[C@]4(C)[C@H]3CC[C@]12C` (some centres undefined)?
Pf growth 48h: 4.8µM*; Pf growth 96h: 6.7µM*

How did CC(C)CCNC(=O)C(c1ccncc1)N(C(=O)Cn1nnc(-c2ccc(F)cc2)n1)c1ccccc1F (centres undefined) do in these assays?
Pf growth 48h: inconclusive; HCMV antiviral: -28; Pf growth 96h: 6.6µM*; HCV inh: inconclusive

What do the screens show for `COC(=O)c1nnn(-c2ccccc2)c1N`?
Pf growth 48h: 32%; HCMV antiviral: 15; Pf growth 96h: -6%; HCV inh: inconclusive

Results for CCOc1ccccc1NC(=O)Nc1ccon1 ?
Pf growth 48h: 15%; HCMV antiviral: -23; Pf growth 96h: 109%; HCV inh: inconclusive

What do the screens show for `CCOc1ccc(/C(C)=N/N2C(=O)C(CC(=O)Nc3ccc(OC)cc3[N+](=O)[O-])SC2=Nc2cccc(C)c2C)cc1` (centres undefined)?
Pf growth 48h: 2.1µM*; HCMV antiviral: inconclusive; Pf growth 96h: 2.3µM*; HCV inh: 2%

Results for Cc1cc(-c2ccc(C(C)C)c(S(=O)(=O)NCc3ccco3)c2)on1 ?
Pf growth 48h: -19%; HCMV antiviral: 0; Pf growth 96h: inconclusive; HCV inh: inconclusive

What do the screens show for `CCn1c(=O)cc(SCC(=O)NCCCN2CCN(c3ccccc3F)CC2)c2ccccc21`?
Pf growth 48h: 12µM*; HCMV antiviral: 80; Pf growth 96h: inconclusive; HCV inh: inconclusive

What do the screens show for `CC1CCN(S(=O)(=O)c2ccc3c(c2)oc(=O)n3CC(=O)O)CC1`?
HCMV antiviral: -15

How did Cc1cc(NS(=O)(=O)c2ccc(NC(=O)COc3ccccc3C(C)(C)C)cc2)no1 do in these assays?
Pf growth 48h: -17%; HCMV antiviral: 9; Pf growth 96h: 10µM*; HCV inh: 30%

Results for Cc1cc(F)ccc1NC(=O)CCCN(C)S(=O)(=O)c1ccc(F)cc1 ?
Pf growth 48h: 0%; HCMV antiviral: 24; Pf growth 96h: 6%; HCV inh: -28%

Results for CCOC(=O)c1c(NC(=O)c2nn(C)cc2[N+](=O)[O-])sc(C)c1C ?
Pf growth 48h: 22%; HCMV antiviral: 66; Pf growth 96h: 10%; HCV inh: 3.5µM*

What do the screens show for `O=C(NCc1ccc(F)cc1)C1CCN(S(=O)(=O)c2ccc(Cl)cc2)CC1`?
Pf growth 48h: 3.7µM*; HCMV antiviral: -26; Pf growth 96h: -23%; HCV inh: 19%

How did COc1ccc(NC(C)=O)cc1S(=O)(=O)N1CCN(C(=O)c2ccccc2F)CC1 do in these assays?
Pf growth 48h: 2.1µM*; HCMV antiviral: 75; Pf growth 96h: inconclusive; HCV inh: -2%

What do the screens show for `CCc1cc2ccc(C)cc2nc1SCC(=O)NNC(=O)c1ccco1`?
Pf growth 48h: 17%; HCMV antiviral: inconclusive; Pf growth 96h: 4.7µM*; HCV inh: 6%

Results for CN1CCN(c2nc3c(S(=O)(=O)c4ccc(Br)cc4)nnn3c3ccsc23)CC1 ?
HCMV antiviral: 63

How did CN(C)c1ccc2c(c1)OC(N)=C(C#N)C2c1cccc(F)c1 (centres undefined) do in these assays?
Pf growth 48h: 13µM*; Pf growth 96h: inconclusive; HCV inh: inconclusive

How did COc1ccc(-c2nc(CSCC(=O)NCc3ccc4c(c3)OCO4)c(C)o2)cc1OC do in these assays?
Pf growth 48h: -29%; HCMV antiviral: -7; Pf growth 96h: inconclusive; HCV inh: inconclusive

What do the screens show for `CC(C)C[C@H](NC(=O)c1nc[nH]c1C(=O)N[C@@H](CCCCNC(=O)OC(C)(C)C)C(=O)OC(C)(C)C)C(=O)OCc1ccccc1`?
Pf growth 48h: inconclusive; HCMV antiviral: -9; Pf growth 96h: 3.3µM*; HCV inh: inconclusive

What do the screens show for `COc1ccc(OC)c(C2C3=C(N=C4SCC(=O)N42)c2ccccc2CC3)c1` (centres undefined)?
Pf growth 48h: inconclusive; HCMV antiviral: 12; Pf growth 96h: inconclusive; HCV inh: inconclusive

What do the screens show for `CCCn1c(C2CCCN2c2nc(-c3cccc(Br)c3)cs2)nc2cc(Cl)c(Cl)cc21` (centres undefined)?
Pf growth 48h: 12µM*; HCMV antiviral: -6; Pf growth 96h: 9.3µM*; HCV inh: -28%

What do the screens show for `CCn1cc(C(=O)NCCCO)c(=O)c2cc(F)c(N3CCN(C)CC3)cc21`?
Pf growth 48h: 5%; HCMV antiviral: 19; Pf growth 96h: inconclusive; HCV inh: 6%

How did CC(=O)N1CCCc2ccc(NC(=O)c3ccc(C(F)(F)F)cc3)cc21 do in these assays?
HCMV antiviral: -71*

What do the screens show for `Cc1c(C(=O)Nc2ccc(C(=O)O)cc2)nnn1-c1ccccc1`?
HCMV antiviral: -74*

What do the screens show for `CCC(=O)OC1=C(C(C)=O)N(Cc2ccccc2)S(=O)(=O)c2ccccc21`?
HCMV antiviral: 8

How did N#Cc1ccccc1CSc1nnc(-c2ccccc2)o1 do in these assays?
HCMV antiviral: 101

Results for CC(C)C[C@H](NC(=O)c1nc[nH]c1C(=O)NCCCCCNC(=O)OC(C)(C)C)C(=O)OCc1ccccc1 ?
Pf growth 48h: inconclusive; HCMV antiviral: 8; Pf growth 96h: 9.3µM*; HCV inh: 57%

How did CC1(C)NC(=O)N(CCOCCOc2ccc3ccccc3c2Br)C1=O do in these assays?
HCMV antiviral: 74; Pf growth 96h: 3.7µM*; HCV inh: inconclusive
